About 83,000 compounds went through this panel and 20% of them were active in at least one assay; those are over-represented in the sample as a whole.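 Plates (96-well) were seeded with cells, treated with compound at one concentration, and incubated for 48 hours before percent growth was determined.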 The source made the active and inactive calls. Rule for the calls: active = growth percent below 10; inactive = the rest.
Key:
Assay in all cases: NCI-60 one-dose screen, 48 h (100 = growth as untreated, 0 = no growth, -100 = all killed)
Conditions in all cases: 10 µM unless noted
DU-145 prostate = test system: DU-145 prostate
K-562 leukemia = test system: K-562 leukemia
MALME-3M melanoma = test system: MALME-3M melanoma
MDA-MB-231 breast = test system: MDA-MB-231 breast
RXF 393 renal = test system: RXF 393 renal
SF-268 CNS = test system: SF-268 CNS
SF-539 CNS = test system: SF-539 CNS
UACC-257 melanoma = test system: UACC-257 melanoma
M14 melanoma = test system: M14 melanoma
HCT-15 colon = test system: HCT-15 colon
HT29 colon = test system: HT29 colon
SNB-75 CNS = test system: SNB-75 CNS
SNB-19 CNS = test system: SNB-19 CNS
U251 CNS = test system: U251 CNS
PC-3 prostate = test system: PC-3 prostate
SK-MEL-5 melanoma = test system: SK-MEL-5 melanoma
UACC-62 melanoma = test system: UACC-62 melanoma
LOX IMVI melanoma = test system: LOX IMVI melanoma
SK-MEL-28 melanoma = test system: SK-MEL-28 melanoma
SF-295 CNS = test system: SF-295 CNS

Measured: growth

COc1cc(NC(C)CCCNC2CN3CCC2CC3)c2ncccc2c1 (stereo not given)
inactive: DU-145 prostate 112% | K-562 leukemia 22.8% | MALME-3M melanoma 81.3% | MDA-MB-231 breast 55.1% | RXF 393 renal 66.1% | SF-268 CNS 89.6% | SF-539 CNS 82.3% | UACC-257 melanoma 39.9% | M14 melanoma 51.2% | HCT-15 colon 65.8% | HT29 colon 27% | SNB-75 CNS 78.1% | SNB-19 CNS 86.5% | U251 CNS 77.7% | PC-3 prostate 55.6% | SK-MEL-5 melanoma 70% | UACC-62 melanoma 38% | LOX IMVI melanoma 76.1% | SK-MEL-28 melanoma 95.3%

Clc1ccc(COC(Cn2ccnc2)c2ccc(Cl)cc2Cl)cc1 (stereo not given)
inactive: DU-145 prostate 71.6% | MALME-3M melanoma 42.9% | MDA-MB-231 breast 57.6% | SF-268 CNS 52.1% | SF-295 CNS 17.9% | SF-539 CNS 87.7% | UACC-257 melanoma 61.9% | M14 melanoma 58.9% | HCT-15 colon 53% | HT29 colon 43.6% | SNB-75 CNS 93.3% | SNB-19 CNS 78% | U251 CNS 64.4% | PC-3 prostate 21.1% | SK-MEL-5 melanoma 49.5% | UACC-62 melanoma 52.6% | LOX IMVI melanoma 31.6% | SK-MEL-28 melanoma 83.9%
active: K-562 leukemia -4.49%

C[C@]12CC[C@@H]3c4ccc(Oc5nc(N6CC6)nc(N6CC6)n5)cc4CC[C@H]3[C@@H]1CCC2=O
inactive: K-562 leukemia 18% | MALME-3M melanoma 65.4% | MDA-MB-231 breast 74.5% | SF-268 CNS 29.9% | SF-539 CNS 21.6% | UACC-257 melanoma 65.5% | M14 melanoma 44.7% | HT29 colon 19.3% | SNB-75 CNS 30.3% | SNB-19 CNS 48.8% | U251 CNS 31.9% | PC-3 prostate 53.8% | UACC-62 melanoma 18.4% | SK-MEL-28 melanoma 63.5%
active: DU-145 prostate 7.1% | RXF 393 renal -6.13% | SK-MEL-5 melanoma 5.82% | LOX IMVI melanoma -63.1%

CCC1(C)CC(CCNCc2ccccc2O)(c2ccc(C)cc2)CCO1 (stereo not given)
inactive: DU-145 prostate 103% | K-562 leukemia 101% | MALME-3M melanoma 109% | MDA-MB-231 breast 106% | RXF 393 renal 111% | SF-268 CNS 105% | SF-539 CNS 99.1% | UACC-257 melanoma 107% | M14 melanoma 104% | HCT-15 colon 98.3% | HT29 colon 107% | SNB-75 CNS 91.8% | SNB-19 CNS 102% | U251 CNS 99.1% | PC-3 prostate 99.1% | SK-MEL-5 melanoma 97.7% | UACC-62 melanoma 103% | LOX IMVI melanoma 99.8% | SK-MEL-28 melanoma 106%

CC12CC(=O)C3(SC#N)C(CCC4=CC(=O)CCC43C)C1CCC2=O (stereo not given)
inactive: DU-145 prostate 46.2% | K-562 leukemia 89% | MALME-3M melanoma 50.2% | MDA-MB-231 breast 100% | RXF 393 renal 56.5% | SF-268 CNS 101% | UACC-257 melanoma 75.9% | M14 melanoma 89% | HCT-15 colon 34.5% | HT29 colon 64.2% | SNB-75 CNS 93.6% | SNB-19 CNS 96% | U251 CNS 101% | PC-3 prostate 104% | SK-MEL-5 melanoma 101% | UACC-62 melanoma 89.3% | LOX IMVI melanoma 80.8% | SK-MEL-28 melanoma 94.7%

C[CH2][Sn]([Cl])([Cl])[CH2]C.Oc1ccccc1C=NCCN=Cc1ccccc1O
inactive: DU-145 prostate 111% | K-562 leukemia 84.2% | MALME-3M melanoma 95.6% | MDA-MB-231 breast 107% | RXF 393 renal 118% | SF-268 CNS 106% | SF-539 CNS 87.9% | UACC-257 melanoma 94.1% | M14 melanoma 112% | HCT-15 colon 104% | HT29 colon 108% | SNB-75 CNS 121% | SNB-19 CNS 106% | U251 CNS 93.5% | PC-3 prostate 89.8% | SK-MEL-5 melanoma 99.5% | UACC-62 melanoma 93.8% | LOX IMVI melanoma 72.2% | SK-MEL-28 melanoma 124%

O=C1CCC2(O)[C@@H]3Cc4ccc(O)c5c4[C@]2(CCN3Cc2ccoc2)C1O5 (stereo not given in full)
inactive: DU-145 prostate 106% | K-562 leukemia 93.9% | MALME-3M melanoma 96.7% | MDA-MB-231 breast 106% | RXF 393 renal 116% | SF-268 CNS 108% | SF-539 CNS 97.8% | UACC-257 melanoma 103% | M14 melanoma 100% | HCT-15 colon 100% | HT29 colon 102% | SNB-75 CNS 85.1% | SNB-19 CNS 101% | U251 CNS 101% | PC-3 prostate 44.2% | SK-MEL-5 melanoma 100% | UACC-62 melanoma 109% | LOX IMVI melanoma 92.2% | SK-MEL-28 melanoma 115%

ClCCN(CCCl)c1ccc(/C=N/Nc2ncnc3nc[nH]c23)cc1
inactive: DU-145 prostate 62.8% | K-562 leukemia 61.2% | MALME-3M melanoma 106% | MDA-MB-231 breast 96.2% | SF-268 CNS 58.9% | SF-295 CNS 57.8% | SF-539 CNS 72.7% | UACC-257 melanoma 106% | M14 melanoma 76.7% | HCT-15 colon 95% | HT29 colon 77.5% | SNB-75 CNS 72.7% | SNB-19 CNS 82% | U251 CNS 67.6% | PC-3 prostate 232% | SK-MEL-5 melanoma 75% | UACC-62 melanoma 74% | LOX IMVI melanoma 65.8% | SK-MEL-28 melanoma 117%

Reference: PubChem BioAssay (NCI)
